Test results: publication PMC7862700, “An all-to-all approach to the identification of sequence-specific readers for epigenetic DNA modifications on cytosine”

Tests used:
Experiment in all cases: DAPPL (digital affinity profiling via proximity ligation, sequencing); 10 mM Tris-HCl pH 7.5, 50 mM NaCl, 1 mM DTT, 4% glycerol, room temperature, 30 min; GST-TFs on glutathione beads, 16-mer random dsDNA library, 0.1% formaldehyde crosslink after washing; high values mean tight binding
Settings in all cases: protein: recombinant; tags: N-terminal GST; dsDNA, one strand shown
FLI1 = molecular target: T1, FLI1 (Homo sapiens, UniProt Q01543 1-452)
T1 sequence: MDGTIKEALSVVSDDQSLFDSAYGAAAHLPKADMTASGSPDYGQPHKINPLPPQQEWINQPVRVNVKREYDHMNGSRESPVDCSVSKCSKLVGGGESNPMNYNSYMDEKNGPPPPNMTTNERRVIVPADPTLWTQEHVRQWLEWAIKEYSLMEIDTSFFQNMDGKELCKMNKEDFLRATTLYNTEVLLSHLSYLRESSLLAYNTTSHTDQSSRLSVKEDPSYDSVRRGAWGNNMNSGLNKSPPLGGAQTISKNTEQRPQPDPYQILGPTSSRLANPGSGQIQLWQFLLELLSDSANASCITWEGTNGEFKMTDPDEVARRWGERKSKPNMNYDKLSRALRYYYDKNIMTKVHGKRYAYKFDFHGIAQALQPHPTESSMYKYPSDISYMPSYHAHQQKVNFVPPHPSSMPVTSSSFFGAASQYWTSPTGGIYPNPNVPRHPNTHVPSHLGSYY
Outline: (§1)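 Human transcription factors carrying a GST fusion were produced in yeast, bound to glutathione beads, tagged with DNA barcodes and pooled together with a tag-only sample. Each pool was held with 200 nmole of a random double-stranded 16-mer DNA library in Tris/NaCl/DTT/glycerol buffer for 30 min at room temperature, then washed, crosslinked in 0.1% formaldehyde, proximity-ligated with BsaI/T4 ligase (1 h, 37 °C), PCR-amplified and sequenced on an Illumina NextSeq500. Binding signal is the read frequency of each hexamer for a given factor divided by its frequency in the tag-only sample.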

ELK1 = molecular target: T2, ELK1 (Homo sapiens, UniProt P19419 1-428)
T2 sequence: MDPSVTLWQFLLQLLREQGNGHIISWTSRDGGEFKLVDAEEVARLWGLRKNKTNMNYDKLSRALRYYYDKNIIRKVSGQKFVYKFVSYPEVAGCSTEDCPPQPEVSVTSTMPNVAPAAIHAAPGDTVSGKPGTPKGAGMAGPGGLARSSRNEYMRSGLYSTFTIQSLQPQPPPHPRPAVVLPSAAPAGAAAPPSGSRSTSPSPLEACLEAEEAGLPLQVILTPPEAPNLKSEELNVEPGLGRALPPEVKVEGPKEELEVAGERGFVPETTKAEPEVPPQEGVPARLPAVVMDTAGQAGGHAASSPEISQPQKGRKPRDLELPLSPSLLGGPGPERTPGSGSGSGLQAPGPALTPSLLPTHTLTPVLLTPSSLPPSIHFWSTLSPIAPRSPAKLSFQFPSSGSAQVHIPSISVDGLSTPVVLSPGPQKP
Outline: as §1

GABPA = molecular target: T3, GABPA (Homo sapiens, UniProt Q06546 1-454)
T3 sequence: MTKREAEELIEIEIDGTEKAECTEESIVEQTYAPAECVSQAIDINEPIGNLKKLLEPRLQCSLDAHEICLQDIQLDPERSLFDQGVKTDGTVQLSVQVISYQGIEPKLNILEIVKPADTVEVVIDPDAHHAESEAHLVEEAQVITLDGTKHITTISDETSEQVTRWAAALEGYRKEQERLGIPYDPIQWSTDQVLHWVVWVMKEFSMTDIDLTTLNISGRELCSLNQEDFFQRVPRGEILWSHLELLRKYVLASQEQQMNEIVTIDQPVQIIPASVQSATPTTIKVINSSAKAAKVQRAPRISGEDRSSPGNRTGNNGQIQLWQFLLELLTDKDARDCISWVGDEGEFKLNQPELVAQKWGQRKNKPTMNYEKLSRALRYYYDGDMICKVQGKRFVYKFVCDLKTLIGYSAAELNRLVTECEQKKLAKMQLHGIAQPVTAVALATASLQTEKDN
Outline: as §1

ERG = molecular target: T4, ERG (Homo sapiens, UniProt P11308 1-479)
T4 sequence: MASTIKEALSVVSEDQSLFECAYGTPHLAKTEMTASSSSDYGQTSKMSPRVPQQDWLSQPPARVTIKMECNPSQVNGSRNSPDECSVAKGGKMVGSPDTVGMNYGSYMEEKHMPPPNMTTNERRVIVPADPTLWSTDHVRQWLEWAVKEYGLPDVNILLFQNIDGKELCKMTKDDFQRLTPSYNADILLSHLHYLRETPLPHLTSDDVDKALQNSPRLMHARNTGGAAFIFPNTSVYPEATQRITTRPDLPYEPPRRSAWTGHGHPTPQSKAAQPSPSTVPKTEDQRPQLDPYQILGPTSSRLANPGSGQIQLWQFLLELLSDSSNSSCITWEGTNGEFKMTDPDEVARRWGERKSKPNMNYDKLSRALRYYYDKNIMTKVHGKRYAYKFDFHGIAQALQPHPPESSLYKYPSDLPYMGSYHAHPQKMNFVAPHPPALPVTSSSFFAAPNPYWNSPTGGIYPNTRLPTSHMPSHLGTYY
Outline: as §1

ELF1 = ELF1 (Homo sapiens, UniProt P32519 1-619)
Outline: as §1

EHF = molecular target: T5, EHF (Homo sapiens, UniProt Q9NZC4 1-300)
T5 sequence: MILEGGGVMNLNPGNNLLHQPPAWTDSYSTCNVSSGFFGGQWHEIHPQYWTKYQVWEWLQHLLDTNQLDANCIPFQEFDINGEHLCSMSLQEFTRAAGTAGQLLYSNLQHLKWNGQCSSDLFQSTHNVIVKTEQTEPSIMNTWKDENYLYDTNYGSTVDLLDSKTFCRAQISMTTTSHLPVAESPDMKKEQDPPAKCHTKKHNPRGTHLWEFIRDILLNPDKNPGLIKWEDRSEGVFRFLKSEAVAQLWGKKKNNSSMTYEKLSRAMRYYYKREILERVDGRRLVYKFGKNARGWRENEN
Outline: as §1

SPIB = SPIB (Homo sapiens, UniProt Q01892 1-262)
Outline: as §1

FEV = molecular target: T6, FEV (Homo sapiens, UniProt Q99581 1-238)
T6 sequence: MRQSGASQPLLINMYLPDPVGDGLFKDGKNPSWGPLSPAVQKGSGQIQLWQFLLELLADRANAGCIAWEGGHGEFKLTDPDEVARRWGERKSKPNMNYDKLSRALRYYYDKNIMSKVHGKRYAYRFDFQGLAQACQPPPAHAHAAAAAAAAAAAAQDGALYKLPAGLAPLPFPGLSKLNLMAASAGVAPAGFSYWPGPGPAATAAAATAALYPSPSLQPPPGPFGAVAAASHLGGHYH
Outline: as §1

ETV5 = ETV5 (Homo sapiens, UniProt P41161 1-510)
Outline: as §1

SPIC = molecular target: T7, SPIC (Homo sapiens, UniProt Q8N5J4 1-248)
T7 sequence: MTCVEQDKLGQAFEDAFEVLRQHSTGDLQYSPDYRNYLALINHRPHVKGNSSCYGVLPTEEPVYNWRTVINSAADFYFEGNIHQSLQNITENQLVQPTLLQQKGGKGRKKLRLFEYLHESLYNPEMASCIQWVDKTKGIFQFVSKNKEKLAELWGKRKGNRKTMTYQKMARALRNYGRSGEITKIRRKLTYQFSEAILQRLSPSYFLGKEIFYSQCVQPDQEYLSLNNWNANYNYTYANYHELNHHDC
Outline: as §1

ELF4 = ELF4 (Homo sapiens, UniProt Q99607 1-663)
Outline: as §1

ERF = molecular target: T8, ERF (Homo sapiens, UniProt P50548 1-548)
T8 sequence: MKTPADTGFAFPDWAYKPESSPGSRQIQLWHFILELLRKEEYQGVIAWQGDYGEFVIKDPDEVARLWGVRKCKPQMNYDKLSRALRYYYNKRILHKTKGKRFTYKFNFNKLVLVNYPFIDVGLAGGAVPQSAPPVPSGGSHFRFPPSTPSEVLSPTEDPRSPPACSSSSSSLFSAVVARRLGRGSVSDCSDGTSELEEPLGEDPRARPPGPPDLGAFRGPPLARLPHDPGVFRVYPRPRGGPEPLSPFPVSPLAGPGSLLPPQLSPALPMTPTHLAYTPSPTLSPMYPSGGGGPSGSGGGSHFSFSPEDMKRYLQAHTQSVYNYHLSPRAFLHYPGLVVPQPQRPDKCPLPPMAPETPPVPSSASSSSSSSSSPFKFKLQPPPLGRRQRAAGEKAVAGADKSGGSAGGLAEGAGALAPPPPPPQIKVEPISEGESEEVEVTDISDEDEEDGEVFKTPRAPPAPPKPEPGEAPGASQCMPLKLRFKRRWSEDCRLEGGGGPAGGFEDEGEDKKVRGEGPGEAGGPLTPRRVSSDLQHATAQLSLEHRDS
Outline: as §1

ETS2 = molecular target: T9, ETS2 (Homo sapiens, UniProt P15036 1-469)
T9 sequence: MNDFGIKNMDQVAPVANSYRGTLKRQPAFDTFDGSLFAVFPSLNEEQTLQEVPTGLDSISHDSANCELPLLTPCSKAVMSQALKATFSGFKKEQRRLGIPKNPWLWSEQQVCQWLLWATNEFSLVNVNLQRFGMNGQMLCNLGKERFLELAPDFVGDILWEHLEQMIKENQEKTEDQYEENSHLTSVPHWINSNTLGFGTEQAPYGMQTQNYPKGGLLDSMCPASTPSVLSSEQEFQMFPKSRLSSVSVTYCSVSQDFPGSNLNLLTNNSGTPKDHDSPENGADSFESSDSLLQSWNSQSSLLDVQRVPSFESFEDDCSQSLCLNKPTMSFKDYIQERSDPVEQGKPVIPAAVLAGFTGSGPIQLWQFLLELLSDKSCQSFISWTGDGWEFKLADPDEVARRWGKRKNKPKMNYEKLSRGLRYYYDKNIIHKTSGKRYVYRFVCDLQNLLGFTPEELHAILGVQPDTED
Outline: as §1

SPDEF = molecular target: T10, SPDEF (Homo sapiens, UniProt O95238 1-335)
T10 sequence: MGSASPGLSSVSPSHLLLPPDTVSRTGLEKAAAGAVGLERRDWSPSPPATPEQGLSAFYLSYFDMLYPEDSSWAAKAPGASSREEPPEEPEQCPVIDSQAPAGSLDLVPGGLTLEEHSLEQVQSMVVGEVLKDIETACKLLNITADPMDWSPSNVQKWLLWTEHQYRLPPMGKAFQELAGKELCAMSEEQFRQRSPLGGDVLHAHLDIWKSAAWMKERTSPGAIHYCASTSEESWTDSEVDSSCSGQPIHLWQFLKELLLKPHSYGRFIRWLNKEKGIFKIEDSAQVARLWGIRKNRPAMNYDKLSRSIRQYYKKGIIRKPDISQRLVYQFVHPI
Outline: as §1

ETV3 = molecular target: T11, ETV3 (Homo sapiens, UniProt P41162-2 1-143)
T11 sequence: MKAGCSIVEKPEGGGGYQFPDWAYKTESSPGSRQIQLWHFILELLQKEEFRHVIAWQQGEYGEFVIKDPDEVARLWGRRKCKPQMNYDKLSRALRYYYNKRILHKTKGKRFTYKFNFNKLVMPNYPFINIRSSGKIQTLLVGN
Outline: as §1

ETV6 = ETV6 (Homo sapiens, UniProt P41212 1-452)
Outline: as §1

Sequence of SPIB (Q01892 whole entry): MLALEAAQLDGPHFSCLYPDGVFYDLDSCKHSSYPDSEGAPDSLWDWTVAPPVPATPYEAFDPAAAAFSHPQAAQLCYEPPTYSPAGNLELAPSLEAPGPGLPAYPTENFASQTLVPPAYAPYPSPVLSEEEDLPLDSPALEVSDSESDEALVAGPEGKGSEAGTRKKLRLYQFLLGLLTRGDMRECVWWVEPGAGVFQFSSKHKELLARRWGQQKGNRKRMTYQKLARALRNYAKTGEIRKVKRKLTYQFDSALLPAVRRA
Sequence of ETV5 (P41161 whole entry): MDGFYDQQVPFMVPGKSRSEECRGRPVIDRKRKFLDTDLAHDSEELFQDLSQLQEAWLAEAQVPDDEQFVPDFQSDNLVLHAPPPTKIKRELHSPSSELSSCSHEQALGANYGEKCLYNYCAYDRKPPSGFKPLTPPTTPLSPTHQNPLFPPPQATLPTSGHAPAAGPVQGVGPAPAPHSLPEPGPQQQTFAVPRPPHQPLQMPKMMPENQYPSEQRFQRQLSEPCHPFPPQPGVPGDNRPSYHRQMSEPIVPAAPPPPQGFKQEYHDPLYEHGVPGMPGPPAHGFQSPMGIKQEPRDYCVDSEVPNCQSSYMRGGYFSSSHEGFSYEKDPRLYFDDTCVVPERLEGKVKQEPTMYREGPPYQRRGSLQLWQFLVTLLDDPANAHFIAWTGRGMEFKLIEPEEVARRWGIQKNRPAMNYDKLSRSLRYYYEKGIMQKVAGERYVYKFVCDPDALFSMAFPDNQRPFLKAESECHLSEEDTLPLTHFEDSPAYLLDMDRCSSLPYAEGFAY
Sequence of ELF4 (Q99607 whole entry): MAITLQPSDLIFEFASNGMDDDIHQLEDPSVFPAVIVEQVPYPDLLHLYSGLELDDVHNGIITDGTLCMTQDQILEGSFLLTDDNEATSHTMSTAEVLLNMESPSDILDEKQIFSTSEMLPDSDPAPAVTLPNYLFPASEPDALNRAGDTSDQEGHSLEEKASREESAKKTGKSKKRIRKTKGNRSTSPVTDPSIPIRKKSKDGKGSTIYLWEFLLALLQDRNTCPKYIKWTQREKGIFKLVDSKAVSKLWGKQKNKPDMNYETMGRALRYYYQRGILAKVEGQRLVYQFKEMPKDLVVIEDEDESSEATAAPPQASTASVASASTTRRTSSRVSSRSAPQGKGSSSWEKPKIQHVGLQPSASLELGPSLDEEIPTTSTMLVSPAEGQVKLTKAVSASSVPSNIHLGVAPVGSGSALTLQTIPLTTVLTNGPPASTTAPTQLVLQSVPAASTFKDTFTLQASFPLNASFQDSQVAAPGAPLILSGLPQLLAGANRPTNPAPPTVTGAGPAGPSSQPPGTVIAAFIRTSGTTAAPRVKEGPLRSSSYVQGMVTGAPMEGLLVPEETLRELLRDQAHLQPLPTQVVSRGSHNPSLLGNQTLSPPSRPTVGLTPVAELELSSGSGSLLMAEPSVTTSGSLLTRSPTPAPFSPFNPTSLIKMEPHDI
Sequence of ETV6 (P41212 whole entry): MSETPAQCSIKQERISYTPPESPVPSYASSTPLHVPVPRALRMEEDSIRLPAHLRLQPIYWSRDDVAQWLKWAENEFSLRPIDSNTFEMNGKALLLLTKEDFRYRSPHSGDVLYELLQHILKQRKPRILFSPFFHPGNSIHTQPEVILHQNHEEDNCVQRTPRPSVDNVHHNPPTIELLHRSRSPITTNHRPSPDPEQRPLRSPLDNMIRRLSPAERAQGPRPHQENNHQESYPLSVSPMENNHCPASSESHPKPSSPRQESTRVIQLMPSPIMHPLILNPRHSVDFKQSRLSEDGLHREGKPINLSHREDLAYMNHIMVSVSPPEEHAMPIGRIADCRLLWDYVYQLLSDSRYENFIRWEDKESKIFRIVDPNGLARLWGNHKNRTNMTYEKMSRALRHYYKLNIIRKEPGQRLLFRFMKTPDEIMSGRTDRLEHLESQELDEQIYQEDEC
Sequence of ELF1 (P32519 whole entry): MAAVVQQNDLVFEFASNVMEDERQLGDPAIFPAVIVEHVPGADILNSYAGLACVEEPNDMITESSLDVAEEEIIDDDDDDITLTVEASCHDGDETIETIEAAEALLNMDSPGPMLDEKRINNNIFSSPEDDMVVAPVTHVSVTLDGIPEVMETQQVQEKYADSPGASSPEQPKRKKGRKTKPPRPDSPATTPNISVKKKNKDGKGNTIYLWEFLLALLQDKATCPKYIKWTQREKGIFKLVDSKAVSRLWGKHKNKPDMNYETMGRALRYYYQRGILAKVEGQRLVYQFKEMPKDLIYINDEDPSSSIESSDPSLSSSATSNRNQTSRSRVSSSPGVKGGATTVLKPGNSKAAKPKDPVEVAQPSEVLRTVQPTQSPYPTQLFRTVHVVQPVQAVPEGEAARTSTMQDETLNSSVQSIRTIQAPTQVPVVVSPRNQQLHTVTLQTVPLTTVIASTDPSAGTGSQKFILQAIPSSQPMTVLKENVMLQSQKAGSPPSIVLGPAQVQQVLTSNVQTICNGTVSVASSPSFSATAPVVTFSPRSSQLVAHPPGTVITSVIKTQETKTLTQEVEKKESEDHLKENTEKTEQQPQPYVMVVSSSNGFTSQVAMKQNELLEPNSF

AGCAAC was tested, and the binding signal (FLI1) was 1 fold enrichment (6-mer frequency, TF over GST control), the binding signal (ELK1) was 1.03 fold enrichment (6-mer frequency, TF over GST control) and the binding signal (GABPA) was 1.06 fold enrichment (6-mer frequency, TF over GST control). For the same sequence, the binding signal (ERG) was 1.06 fold enrichment (6-mer frequency, TF over GST control), the binding signal (ELF1) was 1.08 fold enrichment (6-mer frequency, TF over GST control) and the binding signal (EHF) was 1.15 fold enrichment (6-mer frequency, TF over GST control). The binding signal (SPIB) was 1.08 fold enrichment (6-mer frequency, TF over GST control), the binding signal (FEV) was 1.08 fold enrichment (6-mer frequency, TF over GST control) and the binding signal (ETV5) was 1.06 fold enrichment (6-mer frequency, TF over GST control). The binding signal (SPIC) was 1.11 fold enrichment (6-mer frequency, TF over GST control), the binding signal (ELF4) was 1.1 fold enrichment (6-mer frequency, TF over GST control) and the binding signal (ERF) was 1.11 fold enrichment (6-mer frequency, TF over GST control). For the same sequence, the binding signal (ETS2) was 1.11 fold enrichment (6-mer frequency, TF over GST control), the binding signal (SPDEF) was 1.08 fold enrichment (6-mer frequency, TF over GST control) and the binding signal (ETV3) was 1.04 fold enrichment (6-mer frequency, TF over GST control). For the same sequence, the binding signal (ETV6) was 1.06 fold enrichment (6-mer frequency, TF over GST control).
